Laboratory results taken from ChEMBL document CHEMBL3988442, “University of Dundee, Small-Polar-MMV Screening Library” (2021).
Among all 48,000 compounds or so, about 13,000 (27%) showed an effect of 50% or more. The list shows a part of the results.

The compounds below were run on Wolbachia pipientis (assay: Anti-Wolbachia Cell-Based Screen). Details: 5 µM.
Type: functional
Set-up: scale not given: in the data most compounds retested in dose-response had high values

SMILES | Percent Effect
Cc1cc(C(=O)OCC2CCCN2C(N)=O)c(C)o1 (stereo not given) | -25.43%
CS(=O)(=O)N[C@@H]1CCN(Cc2cccnc2)[C@H]1Cc1ccccc1.O=C(O)C(F)(F)F.O=C(O)C(F)(F)F | 1.711%
CCn1ccnc1CN1CCN(CCC(=O)NC(C)(C)C)CC1C (stereo not given) | -7.568%
c1cncc(CNC2CCc3ncnn3C2)c1 (stereo not given) | 100.1%
O=C(NCc1ccccn1)Nc1cc(C(F)(F)F)c[nH]c1=O | 4.379%
OCC1CCCN1c1cc(N2CCC(OC3CCCC3)CC2)ncn1 (stereo not given) | 10.66%
Cl.NC(=O)c1ccc(CNC2CC2)cc1 | 11.53%
COc1ccc(C(=O)NS(C)(=O)=O)cc1-c1ccccc1 | -13.07%
CN1CCN(C2CCN(CCOc3ccccc3)CC2)C1=O | 94.15%
Cc1nc(C2CCCN2Cc2cc(Cl)c3c(c2)OCO3)no1 (stereo not given) | -3.682%
CCc1cc(NCCc2cccnc2)n2nc(C)c(C)c2n1 | 15.8%
O=C(NCC1CCCO1)c1nc2c(s1)CCCN2c1ncccn1 (stereo not given) | 95.9%
O=C(O)C(F)(F)F.O=C(c1ccco1)N1C[C@@H]2OCCN(c3ncccn3)[C@@H]2C1 | 113.8%
Cc1cc(C)c(CNC(=O)NCC(O)COc2ccccc2)c(=O)[nH]1 (stereo not given) | -7.857%
CC(=O)Nc1ncc(S(=O)(=O)Nc2ccc(F)cc2F)s1 | 11.75%
CCC1=N[C@@]2(CC[C@@H]3CN(C(=O)NC(C)C)C[C@@H]32)C(=O)N1C | -5.226%
CCc1ccccc1-n1cc(O)c(C(=O)N2CCCCC2)n1 | -6.715%
Cc1cc(=O)n2c(n1)SCC2CC(=O)NCc1cc(-c2ccco2)on1 (stereo not given) | 1.39%
CCc1nc2ccccc2c(=O)n1CC1(O)CCN(C(=O)C(C)C)CC1 | 101.9%
CC(C)Cc1cc(CC2(NCc3ccccc3Cl)COC2)no1 | -7.466%

SMILES | Percent Effect
COc1cccc(OCc2nnc3n2N=C(C(C)(C)C)CS3)c1 | -3.476%
CNC(=O)C1CCN(C(=O)NCc2ccc(-c3ccn[nH]3)cc2)CC1 | 139.8%
Cc1cc(N2CCC(NS(C)(=O)=O)CC2)nc(C(C)C)n1 | 66.62%
NC(=O)CN1CCC(Nc2ccnc3ccc(Cl)cc23)CC1 | 13.98%
CC(C)Oc1ncnc2c1CCN(Cc1ccoc1)CC2.O=C(O)C(F)(F)F | 3.383%
CN1CCCC1c1cccc(Cc2ccc(F)cc2)n1 (stereo not given) | 109.9%
COc1cccc(-c2cc(NCc3nc(C)cs3)n(C)n2)c1 | -29%
CN(CC1CCC1)C(=O)Nc1cccnc1-n1cncn1 | -2.5%
CN(CCCc1cnn(C)c1)C(=O)Nc1cccc2[nH]ncc12 | -6.714%
CCOc1ccccc1-n1c(CNC)n[nH]c1=O | -1.505%
CCOC(=O)C1CCN(CCCc2nnnn2-c2ccccc2)CC1 | 10.8%
CN(C)CC(=O)N1C[C@@H](Oc2ccccn2)[C@H]2OCCC[C@H]21 | -36.21%
O=C(C[C@H]1[C@H]2CN(C(=O)Cc3ccccn3)C[C@@H]12)Nc1cccnc1 | -5.449%
CCc1nc(C)cc(N2CCN(C(=O)[C@@H]3C[C@@H]4C=C[C@H]3C4)CC2)n1 | 84.46%
O=C(c1cc(Cl)ccc1OC1CCN(C2CCCC2)CC1)N1CCCO1 | -1.079%
CC(C)CN1C[C@H]2CCN(C(=O)C3CCCO3)CC[C@H]2S1(=O)=O (stereo not given in full) | -18.66%
O=C1CC2(CCN(c3nncs3)C2)CN1c1cccc(F)c1 (stereo not given) | 96.11%
O=C(C1CCCO1)N1CC[C@@H]2CN(Cc3ccccc3)S(=O)(=O)[C@@H]2CC1 (stereo not given in full) | -10.05%
COCc1ncn(Cc2nc(-c3ccc(OC)cc3F)oc2C)n1 | -0.9498%
Cc1ccc(C)c(-n2nnnc2SCN2CCCCC2=O)c1 | -6.055%

SMILES | Percent Effect
CS(=O)(=O)NC[C@H]1OC[C@@H]2CCN(Cc3ccc(F)cc3)C[C@@H]21.O=C(O)C(F)(F)F | -22.2%
CC(=O)N1CC[C@H]2OCC[C@@H](C(=O)N3CCCCO3)[C@@H]2C1 | 7.512%
CCCOc1ccc(C(=O)N2CCN3CCNC(=O)C3C2)cc1Cl (stereo not given) | -5.744%
CCCc1cc(=O)n(CC(=O)NCCOC)c(-n2nc(C)cc2C)n1 | 110%
Cc1cnccc1CN1C[C@@H](O)[C@H](Oc2ccccc2)C1 | -5.554%
CC(C)S(=O)(=O)NCC1CCCN(C(=O)c2ccc(F)cc2)C1 (stereo not given) | -11.51%
COC(=O)CNC(=O)CC1COc2ccc(C(=O)N(C)C)cc2N1C (stereo not given) | -21.78%
Cc1ccccc1C(=O)N1C[C@@H]2[C@@H](CN(C)CCc3ccccn3)[C@@H]2C1 | -8.245%
Cc1nnc(SCCNC(=O)CC2CCc3ccccc32)s1 (stereo not given) | -7.078%
CC(C)c1cc(N2CCC[C@H](N)C2)n2nccc2n1 | 19.12%
CCCc1ccc(CN2C[C@H]3C(=O)N(CC4CC4)C[C@@]3(C(=O)O)C2)o1 | -18.71%
Cc1cc(C)n(CC2CCCN2C(=O)c2ccc3c(c2)nnn3C)n1 (stereo not given) | -2.526%
CO[C@H]1CC[C@H]2[C@H]1OCCN2C(=O)CCOc1ccccc1 | 104.1%
O=C(NCCc1cccnc1)NCCc1cccs1 | -0.2291%
CCn1cc(-c2nn3c(C(F)(F)F)nnc3s2)cn1 | 71.37%
CCc1c(C)nc2cc(C3CCN(CCc4ccccc4)C3)nn2c1O (stereo not given) | 76.13%
CNS(=O)(=O)c1csc(C(=O)N(C)Cc2sccc2C)c1 | 1.133%
CCN(CC)C(=O)CN(C)C(=O)c1cc(-c2cccc(Cl)c2)no1 | -12%
Cc1cnn(CCNCC(O)COc2cccc(C(F)(F)F)c2)c1 (stereo not given) | -5.996%
CN(C)c1ccc(C(=O)N2CCCC(n3cncn3)C2)nn1 (stereo not given) | 102.9%
